# Measured values: PubChem BioAssay (NCI)
# This is part of a sample that, as a whole, favours compounds with a hit. Of some 83,000 tested, about 20% had one in any assay.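 Testing used 96-well plates and a 48-hour single-concentration exposure. Example: -40 means 40% of the starting cells died.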 A number with no mark means an inactive call. The source made the active and inactive calls.
# Tested on: SNB-19 CNS
# Test: NCI-60 one-dose screen, 48 h (100 = growth as untreated, 0 = no growth, -100 = all killed)
# Conditions: 10 µM unless noted
# Experimental: Growth inhibition of the SNB-19 human tumor cell line is measured as a screen for anti-cancer activity. Cells are grown in 96 well plates and exposed to the test compound for 48 hours. Compounds are tested at a single concentration, which is 10^-5 M for most compounds. The reported endpoint is percent growth (GI% or GIPRCNT), where numbers from 0 - 100% represent growth inhibition, and numbers from -100% - 0 represent cell death. For example, a value of 40 represents 60% growth inhibition. A value of 0 means no net growth occurred over the course of the experiment. A value of -40 indicates 40% of cells at the beginning of the experiment died by the end of the experiment. A value of -100 means all cells are dead at the end of the experiment.
# NCI-60 Human Tumor Cell Lines Screen was performed using the standard one-dose NCI protocol, which is described in more detail at https://dtp.cancer.gov/discovery_development/nci-60/default.htm.
# Compounds with GIPRCNT values below 10 were considered active. Activity score was based on GIPRCNT using the following formula: […]
# Score is 0 for GIPRCNT values of 100 or above, 50 for GIPRCNT values of 0, and 100 for GIPRCNT values of -100.
row,SMILES,growth
1,C#C[C@]1(O)CC[C@H]2[C@@H]3CC=C4c5nc(N)sc5CC[C@]4(C)[C@H]3CC[C@@]21C,71.6%
2,Cc1ccc(S(=O)(=O)Nc2ccccc2)cc1N,108%
3,N=C(N)c1ccc(-c2ccc(-c3ccc(-c4cccs4)s3)s2)cc1F,91.6%
4,Cc1cccc(C[C@H](NC(=O)Nc2ccc(C)cc2F)C(=O)N[C@@H]2C(=O)N3C[C@H](O)C[C@H]3C(=O)N3CCN(C)C[C@H]3C(=O)N[C@@H](C)C(=O)N3C[C@H](C)C[C@H]3C(=O)O[C@H]2C)c1,22.7%
5,CCN(CC)c1ccc2cc(C(Nc3ccc(C)cc3)c3nnnn3C(C)(C)C)c(=O)oc2c1 (stereo not given),87.8%
6,Clc1ccccc1/C=N\Nc1ccccn1,90.6%
7,CN(C)CCCNc1nc(-c2cccc(C(Cl)(Cl)Cl)c2)nc(C(Cl)(Cl)Cl)n1,102%
8,COc1ccc2c(c1)c(-c1noc(-c3cn(C)c4ncc(F)cc34)n1)cn2C,76.2%
9,C=C(C)[C@@H]1CC[C@]2(C(=O)NCCNCCNCCN)CC[C@]3(C)[C@H](CC[C@@H]4[C@@]5(C)CCC(=O)C(C)(C)[C@@H]5CC[C@]43C)[C@@H]12,-78.5% [100 µM] (active)
10,C=C(C)[C@@H]1CC[C@]2(C(=O)N3CCN(C)CC3)CC[C@]3(C)[C@H](CC[C@@H]4[C@@]5(C)C/C(=C/c6ccncc6)[C@H](O)C(C)(C)[C@@H]5CC[C@]43C)[C@@H]12,14.4% [100 µM]
11,NC(=S)Cc1ccccc1,98.2%
12,O=C(Oc1ccc(Cl)cc1[N+](=O)[O-])Oc1ccc(Cl)cc1[N+](=O)[O-],115%
13,Cn1cc(-c2noc(-c3cn(C)c4ncc(F)cc34)n2)c2ccccc21,81.2%
14,CCOC(=O)CCC[P+](c1ccccc1)(c1ccccc1)c1ccccc1,96%
15,CCOc1ccc(S(=O)(=O)Nc2ccc3c(c2)N(S(=O)(=O)CC)CCC3)cc1,80.4%
16,COc1ccc2nc3c(cc2c1)C(=O)CC(C(F)(F)F)C3 (stereo not given),50.3%
17,CCOC(=O)C(=Cc1ccccc1[N+](=O)[O-])C(=O)OCC,59.6%
18,COc1ccc(-c2cc(-c3ccc(Cl)cc3)nc(NCCCCNc3ccnc4cc(Cl)ccc34)n2)cc1,95.5%
19,Cn1cc(-c2noc(-c3cn(C)c4ncccc34)n2)c2cc(Cl)ccc21,100%
20,COc1ccc(NC(=S)NNc2ccc(-c3ccc(OC)c(OC)c3)nn2)cc1,97.1%

row,SMILES,growth
1,CO[C@H]1CC[C@@]2(C)C(=CC[C@H]3[C@@H]4C[C@H](O)C[C@@]4(C)CC[C@@H]32)C1,55.3%
2,CN(C)C(=S)Sc1ccc([N+](=O)[O-])cc1[N+](=O)[O-],83.2%
3,C#CCNC(=O)CC[C@]1(C)[C@H]2CC[C@@H]3[C@@H]([C@@](C)(O)CCC=C(C)C)CC[C@@]3(C)[C@]2(C)CC[C@H]1C(=C)C,60.9% [100 µM]
4,CC(C)c1ccc(C(=O)Nc2nc3ccc(O)cc3s2)cc1,53.8%
5,O=c1cc(-c2ccccc2)oc2c(O)c(O)ccc12,58%
6,CC(C)c1ccc(/C=N/N=C(N)N)cc1,97.1%
7,CCOC(=O)c1sc2nc(-c3cc(OC)c(OC)c(OC)c3)nc(N3CCOCC3)c2c1C,53.2%
8,O=[N+]([O-])c1cc(CCl)ccc1OCCBr,107%
9,CC1(C)CC[C@]2(C(=O)O)CC[C@]3(C)C(=CC[C@@H]4[C@@]5(C)C/C(=C/c6cccnc6)[C@H](O)C(C)(C)[C@@H]5CC[C@]43C)[C@@H]2C1,16.6% [100 µM]
10,C=C(C)[C@@H]1CC[C@]2(C(=O)O)CC[C@]3(C)[C@H](CC[C@@H]4[C@@]5(C)C/C(=C/c6ccco6)C(=O)C(C)(C)[C@@H]5CC[C@]43C)[C@@H]12,-51.5% [100 µM] (active)
11,COc1ccc(C(C(=O)O)c2ccc(OC)cc2)cc1,113%
12,CCOC(=O)COc1c(C)cc(SSc2cc(C)c(OCC(=O)OCC)c(C)c2)cc1C,109%
13,Cc1ccc(S(=O)(=O)n2cc(C(=O)C(=O)N3CCCCC3)c3ccccc32)cc1,97.7%
14,O=C1CC(c2ccccc2)Cc2nc3ccc(Cl)cc3cc21 (stereo not given),24.9%
15,CCOC(=O)/C(C#N)=C(\C)CCc1ccccc1,104%
16,CCN(CC)CCSC(=O)C(O)(c1ccccc1)C1CCCC1 (stereo not given),111%
17,Nc1cc(C(=O)O)[nH]c(=S)n1,97.5%
18,O=C(Nc1ccc(Oc2ccc(F)cc2)c(Cl)c1)c1cccnn1,66.2%
19,C[C@H]1[C@H](C)CC[C@]2(COC(=O)CCC(=O)O)CC[C@]3(C)C(=CC[C@@H]4[C@@]5(C)CCCNC(C)(C)[C@@H]5CC[C@]43C)[C@H]12,53.1% [100 µM]
20,COc1ccc(C(=O)c2nccc3cc(OC)c(OC)cc23)cc1OC,94.9%
